The results in this text go back to ChEMBL document CHEMBL2218924, “A broad activity screen in support of a chemogenomic map for kinase signalling research and drug discovery” (Biochem J, 2013).

The target of assay [1] is T1, Muscle, skeletal receptor tyrosine-protein kinase (Homo sapiens) (UniProt O15146).
T1 sequence (whole entry): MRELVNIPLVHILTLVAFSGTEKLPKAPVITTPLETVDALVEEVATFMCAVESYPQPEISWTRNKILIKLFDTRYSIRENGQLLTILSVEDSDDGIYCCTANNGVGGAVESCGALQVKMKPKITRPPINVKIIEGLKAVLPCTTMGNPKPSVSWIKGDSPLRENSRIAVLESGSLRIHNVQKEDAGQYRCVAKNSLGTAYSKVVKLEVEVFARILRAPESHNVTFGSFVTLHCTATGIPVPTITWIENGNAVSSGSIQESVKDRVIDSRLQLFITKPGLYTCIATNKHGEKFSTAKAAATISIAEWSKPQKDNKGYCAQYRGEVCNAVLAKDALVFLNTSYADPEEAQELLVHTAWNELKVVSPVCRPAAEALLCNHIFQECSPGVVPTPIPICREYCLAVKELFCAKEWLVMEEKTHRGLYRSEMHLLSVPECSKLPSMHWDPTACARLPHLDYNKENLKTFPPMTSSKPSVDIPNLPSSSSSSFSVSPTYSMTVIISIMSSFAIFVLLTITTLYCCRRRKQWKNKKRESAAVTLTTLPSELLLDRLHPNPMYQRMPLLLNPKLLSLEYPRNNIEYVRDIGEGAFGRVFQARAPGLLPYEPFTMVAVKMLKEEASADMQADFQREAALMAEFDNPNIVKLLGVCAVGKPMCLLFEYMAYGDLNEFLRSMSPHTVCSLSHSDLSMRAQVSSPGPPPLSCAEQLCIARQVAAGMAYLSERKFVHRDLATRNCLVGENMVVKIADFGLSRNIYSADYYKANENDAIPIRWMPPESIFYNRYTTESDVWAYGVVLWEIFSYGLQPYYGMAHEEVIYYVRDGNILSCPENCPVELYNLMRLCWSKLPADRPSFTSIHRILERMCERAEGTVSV
The following applies: at 1 µM.

Assay [2] deals with T1, Muscle, skeletal receptor tyrosine-protein kinase (Homo sapiens). Particulars: at 10 µM.
The target in assay [3] is T2, Serine/threonine-protein kinase Nek11 (Homo sapiens) (UniProt Q8NG66).
T2 sequence (whole entry): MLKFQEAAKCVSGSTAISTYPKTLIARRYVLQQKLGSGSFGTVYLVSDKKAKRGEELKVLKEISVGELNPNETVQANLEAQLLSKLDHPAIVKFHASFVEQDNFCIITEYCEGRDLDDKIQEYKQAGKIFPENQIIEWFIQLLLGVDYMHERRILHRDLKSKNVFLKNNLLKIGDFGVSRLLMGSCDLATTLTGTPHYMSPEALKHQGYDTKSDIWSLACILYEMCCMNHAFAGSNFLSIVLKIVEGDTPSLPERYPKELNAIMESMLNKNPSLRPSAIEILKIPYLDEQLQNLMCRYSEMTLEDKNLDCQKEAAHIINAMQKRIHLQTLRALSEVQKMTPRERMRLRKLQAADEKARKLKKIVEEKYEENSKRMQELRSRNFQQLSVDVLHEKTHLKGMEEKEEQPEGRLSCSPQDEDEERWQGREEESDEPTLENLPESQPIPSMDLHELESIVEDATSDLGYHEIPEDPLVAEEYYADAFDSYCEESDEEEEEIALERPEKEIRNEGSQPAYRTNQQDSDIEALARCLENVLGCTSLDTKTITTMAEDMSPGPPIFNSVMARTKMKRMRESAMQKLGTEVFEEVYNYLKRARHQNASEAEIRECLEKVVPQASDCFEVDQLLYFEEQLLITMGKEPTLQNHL
Particulars: at 1 µM.

Assay [4] deals with T2, Serine/threonine-protein kinase Nek11 (Homo sapiens). The following applies: at 10 µM.
Assay [5] deals with T3, Serine/threonine-protein kinase Nek2 (Homo sapiens) (UniProt P51955).
T3 sequence (whole entry): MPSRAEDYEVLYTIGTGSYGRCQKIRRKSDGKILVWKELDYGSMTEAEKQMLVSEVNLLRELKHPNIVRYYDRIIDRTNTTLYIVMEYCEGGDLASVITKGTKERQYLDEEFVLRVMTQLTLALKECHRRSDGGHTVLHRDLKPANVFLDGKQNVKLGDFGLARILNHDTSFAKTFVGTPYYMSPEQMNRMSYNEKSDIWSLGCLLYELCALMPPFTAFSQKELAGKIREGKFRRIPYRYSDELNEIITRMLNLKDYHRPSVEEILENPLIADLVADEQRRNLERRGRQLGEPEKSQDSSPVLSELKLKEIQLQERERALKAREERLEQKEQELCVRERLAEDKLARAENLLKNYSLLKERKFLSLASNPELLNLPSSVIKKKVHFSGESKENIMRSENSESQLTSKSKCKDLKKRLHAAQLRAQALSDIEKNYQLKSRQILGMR
The following applies: at 1 µM.

In assay [6] the target is T3, Serine/threonine-protein kinase Nek2 (Homo sapiens). The following applies: at 10 µM.
In assay [7] the target is T4, Serine/threonine-protein kinase Nek3 (Homo sapiens) (UniProt P51956).
T4 sequence (whole entry): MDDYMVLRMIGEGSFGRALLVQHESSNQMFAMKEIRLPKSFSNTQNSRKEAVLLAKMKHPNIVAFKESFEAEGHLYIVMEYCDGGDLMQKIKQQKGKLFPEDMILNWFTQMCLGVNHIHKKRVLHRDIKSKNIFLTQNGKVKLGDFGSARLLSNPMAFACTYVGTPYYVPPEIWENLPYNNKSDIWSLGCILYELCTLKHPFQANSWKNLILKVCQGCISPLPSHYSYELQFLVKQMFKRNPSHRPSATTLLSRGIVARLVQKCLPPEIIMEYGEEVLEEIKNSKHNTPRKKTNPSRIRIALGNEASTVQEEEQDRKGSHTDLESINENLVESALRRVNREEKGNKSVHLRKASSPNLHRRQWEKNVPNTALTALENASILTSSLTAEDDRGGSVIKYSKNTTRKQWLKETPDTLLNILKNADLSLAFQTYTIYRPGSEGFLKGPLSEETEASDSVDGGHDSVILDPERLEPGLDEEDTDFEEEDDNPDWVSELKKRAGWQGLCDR
Particulars: at 1 µM.

Assay [8] has as its target T4, Serine/threonine-protein kinase Nek3 (Homo sapiens). The following applies: at 10 µM.
Assay [9] addresses Serine/threonine-protein kinase tousled-like 2 (Homo sapiens) (UniProt Q86UE8). Particulars: at 1 µM.
Assay [10] has the same target. The following applies: at 10 µM.
Assay [11] addresses T5, Testis-specific serine/threonine-protein kinase 1 (Homo sapiens) (UniProt Q9BXA7).
T5 sequence (whole entry): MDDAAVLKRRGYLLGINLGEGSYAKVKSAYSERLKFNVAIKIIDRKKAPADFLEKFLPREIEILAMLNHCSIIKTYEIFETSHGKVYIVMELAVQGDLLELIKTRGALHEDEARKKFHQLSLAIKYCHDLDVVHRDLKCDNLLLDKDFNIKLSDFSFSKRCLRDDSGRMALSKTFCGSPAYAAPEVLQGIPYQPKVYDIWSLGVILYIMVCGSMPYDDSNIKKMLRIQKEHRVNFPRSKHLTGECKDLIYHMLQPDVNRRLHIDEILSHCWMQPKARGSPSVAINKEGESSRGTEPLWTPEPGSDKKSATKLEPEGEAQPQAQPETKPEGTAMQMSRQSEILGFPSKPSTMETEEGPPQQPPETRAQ
The following applies: at 1 µM.

Assay [12] concerns the target T5, Testis-specific serine/threonine-protein kinase 1 (Homo sapiens). The following applies: at 10 µM.
For assay [13], the target named is T6, Testis-specific serine/threonine-protein kinase 2 (Homo sapiens) (UniProt Q96PF2).
T6 sequence (whole entry): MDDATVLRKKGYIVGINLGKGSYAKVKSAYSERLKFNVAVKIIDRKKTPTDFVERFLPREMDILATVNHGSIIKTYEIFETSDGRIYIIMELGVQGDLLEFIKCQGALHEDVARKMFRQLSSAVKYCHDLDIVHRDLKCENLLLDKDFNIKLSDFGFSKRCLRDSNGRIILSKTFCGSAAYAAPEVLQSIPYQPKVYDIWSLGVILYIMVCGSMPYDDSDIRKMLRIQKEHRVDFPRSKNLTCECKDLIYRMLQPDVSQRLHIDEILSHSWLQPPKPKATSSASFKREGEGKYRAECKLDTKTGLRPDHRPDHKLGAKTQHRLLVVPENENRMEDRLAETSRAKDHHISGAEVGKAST
Particulars: at 10 µM.

For assay [14], the target named is T7, Tyrosine-protein kinase Tec (Homo sapiens) (UniProt P42680).
T7 sequence (whole entry): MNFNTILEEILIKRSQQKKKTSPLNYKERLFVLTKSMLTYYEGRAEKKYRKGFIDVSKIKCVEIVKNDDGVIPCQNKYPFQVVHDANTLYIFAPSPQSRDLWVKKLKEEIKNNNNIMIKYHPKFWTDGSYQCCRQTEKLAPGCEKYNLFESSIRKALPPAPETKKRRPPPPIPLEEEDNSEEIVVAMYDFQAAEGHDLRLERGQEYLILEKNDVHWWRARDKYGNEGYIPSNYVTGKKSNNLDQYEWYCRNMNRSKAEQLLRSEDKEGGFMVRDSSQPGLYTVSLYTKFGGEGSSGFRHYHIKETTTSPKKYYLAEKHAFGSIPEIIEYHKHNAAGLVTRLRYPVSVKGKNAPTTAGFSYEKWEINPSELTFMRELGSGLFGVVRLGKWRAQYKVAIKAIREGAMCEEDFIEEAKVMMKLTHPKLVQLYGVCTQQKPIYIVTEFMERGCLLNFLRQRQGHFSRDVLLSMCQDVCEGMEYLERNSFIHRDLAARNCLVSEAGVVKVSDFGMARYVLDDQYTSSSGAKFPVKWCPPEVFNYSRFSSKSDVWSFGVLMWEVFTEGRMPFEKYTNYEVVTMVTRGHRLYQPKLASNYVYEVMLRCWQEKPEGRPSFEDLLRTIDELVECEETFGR
Particulars: at 1 µM.

The target of assay [15] is T7, Tyrosine-protein kinase Tec (Homo sapiens). Particulars: at 10 µM.
The target of assay [16] is Angiopoietin-1 receptor (Homo sapiens) (UniProt Q02763). Particulars: at 1 µM.
The target is the same in assay [17]. The following applies: at 10 µM.
In assay [18] the target is High affinity nerve growth factor receptor (Homo sapiens) (UniProt P04629). Particulars: at 1 µM.
Assay [19] shares this target. Particulars: at 10 µM.
The target in assay [20] is BDNF/NT-3 growth factors receptor (Homo sapiens) (UniProt Q16620). The following applies: at 1 µM.
BDNF/NT-3 growth factors receptor (Homo sapiens), sequence (Q16620 32-822 limits assumed): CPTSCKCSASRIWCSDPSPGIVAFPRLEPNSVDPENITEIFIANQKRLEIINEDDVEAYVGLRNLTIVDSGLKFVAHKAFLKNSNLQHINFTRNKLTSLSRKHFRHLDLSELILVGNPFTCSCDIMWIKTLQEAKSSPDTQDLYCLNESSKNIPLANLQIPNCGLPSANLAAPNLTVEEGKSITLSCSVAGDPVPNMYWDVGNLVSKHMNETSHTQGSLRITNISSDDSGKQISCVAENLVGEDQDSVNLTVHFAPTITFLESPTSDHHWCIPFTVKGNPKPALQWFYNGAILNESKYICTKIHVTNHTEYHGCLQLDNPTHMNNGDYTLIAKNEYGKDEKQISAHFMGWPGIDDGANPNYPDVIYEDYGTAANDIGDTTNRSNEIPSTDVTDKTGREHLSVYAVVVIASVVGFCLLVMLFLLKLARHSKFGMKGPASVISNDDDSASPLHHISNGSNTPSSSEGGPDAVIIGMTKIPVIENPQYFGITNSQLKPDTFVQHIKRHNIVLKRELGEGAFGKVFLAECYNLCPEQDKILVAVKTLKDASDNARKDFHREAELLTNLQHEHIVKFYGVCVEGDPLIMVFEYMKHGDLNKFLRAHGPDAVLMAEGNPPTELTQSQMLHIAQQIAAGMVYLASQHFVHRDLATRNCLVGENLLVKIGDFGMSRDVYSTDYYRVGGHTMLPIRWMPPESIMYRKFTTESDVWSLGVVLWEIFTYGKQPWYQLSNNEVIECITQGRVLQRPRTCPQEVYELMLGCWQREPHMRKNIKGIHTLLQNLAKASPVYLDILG

Serine/threonine-protein kinase tousled-like 2 (Homo sapiens), sequence (Q86UE8 whole entry, looked up): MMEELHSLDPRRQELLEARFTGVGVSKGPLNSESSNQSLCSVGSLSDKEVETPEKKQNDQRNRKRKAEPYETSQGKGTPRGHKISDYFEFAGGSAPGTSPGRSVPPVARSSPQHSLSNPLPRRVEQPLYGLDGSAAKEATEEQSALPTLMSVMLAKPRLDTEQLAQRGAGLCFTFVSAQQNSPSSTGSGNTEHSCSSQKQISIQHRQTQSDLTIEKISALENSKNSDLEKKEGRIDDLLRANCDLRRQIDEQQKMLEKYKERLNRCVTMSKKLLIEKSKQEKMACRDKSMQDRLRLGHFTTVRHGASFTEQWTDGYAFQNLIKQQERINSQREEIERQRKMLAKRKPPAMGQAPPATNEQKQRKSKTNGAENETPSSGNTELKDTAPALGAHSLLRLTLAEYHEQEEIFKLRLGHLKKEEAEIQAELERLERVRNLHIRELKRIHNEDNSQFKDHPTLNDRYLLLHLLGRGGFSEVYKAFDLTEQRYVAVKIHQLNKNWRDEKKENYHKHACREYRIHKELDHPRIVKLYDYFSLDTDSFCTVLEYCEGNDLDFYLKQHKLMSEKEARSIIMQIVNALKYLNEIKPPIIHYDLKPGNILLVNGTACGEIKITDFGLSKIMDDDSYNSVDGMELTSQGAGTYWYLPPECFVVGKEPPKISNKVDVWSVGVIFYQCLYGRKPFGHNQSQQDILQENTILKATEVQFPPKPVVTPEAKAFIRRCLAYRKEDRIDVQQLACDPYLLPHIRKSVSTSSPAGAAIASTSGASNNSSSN
High affinity nerve growth factor receptor (Homo sapiens), sequence (P04629 33-796 limits assumed): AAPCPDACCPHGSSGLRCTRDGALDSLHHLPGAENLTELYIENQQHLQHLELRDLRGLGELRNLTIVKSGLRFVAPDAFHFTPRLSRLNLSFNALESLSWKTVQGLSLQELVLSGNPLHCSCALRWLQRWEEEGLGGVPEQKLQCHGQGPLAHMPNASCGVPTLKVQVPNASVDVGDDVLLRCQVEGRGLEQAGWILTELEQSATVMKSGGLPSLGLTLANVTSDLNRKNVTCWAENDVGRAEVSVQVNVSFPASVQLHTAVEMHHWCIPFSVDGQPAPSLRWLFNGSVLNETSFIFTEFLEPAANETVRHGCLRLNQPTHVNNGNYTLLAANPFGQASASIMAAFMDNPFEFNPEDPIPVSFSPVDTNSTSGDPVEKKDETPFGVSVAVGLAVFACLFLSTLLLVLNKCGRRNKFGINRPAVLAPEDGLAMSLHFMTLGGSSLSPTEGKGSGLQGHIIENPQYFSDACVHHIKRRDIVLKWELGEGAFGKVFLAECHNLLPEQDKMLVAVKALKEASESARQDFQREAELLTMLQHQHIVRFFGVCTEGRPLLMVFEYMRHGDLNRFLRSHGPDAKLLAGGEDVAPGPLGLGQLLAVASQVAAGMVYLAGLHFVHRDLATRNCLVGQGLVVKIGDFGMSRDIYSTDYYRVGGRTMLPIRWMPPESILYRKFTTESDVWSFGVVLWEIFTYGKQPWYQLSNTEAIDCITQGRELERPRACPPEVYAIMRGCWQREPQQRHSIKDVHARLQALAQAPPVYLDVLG
Angiopoietin-1 receptor (Homo sapiens), sequence (Q02763 whole entry): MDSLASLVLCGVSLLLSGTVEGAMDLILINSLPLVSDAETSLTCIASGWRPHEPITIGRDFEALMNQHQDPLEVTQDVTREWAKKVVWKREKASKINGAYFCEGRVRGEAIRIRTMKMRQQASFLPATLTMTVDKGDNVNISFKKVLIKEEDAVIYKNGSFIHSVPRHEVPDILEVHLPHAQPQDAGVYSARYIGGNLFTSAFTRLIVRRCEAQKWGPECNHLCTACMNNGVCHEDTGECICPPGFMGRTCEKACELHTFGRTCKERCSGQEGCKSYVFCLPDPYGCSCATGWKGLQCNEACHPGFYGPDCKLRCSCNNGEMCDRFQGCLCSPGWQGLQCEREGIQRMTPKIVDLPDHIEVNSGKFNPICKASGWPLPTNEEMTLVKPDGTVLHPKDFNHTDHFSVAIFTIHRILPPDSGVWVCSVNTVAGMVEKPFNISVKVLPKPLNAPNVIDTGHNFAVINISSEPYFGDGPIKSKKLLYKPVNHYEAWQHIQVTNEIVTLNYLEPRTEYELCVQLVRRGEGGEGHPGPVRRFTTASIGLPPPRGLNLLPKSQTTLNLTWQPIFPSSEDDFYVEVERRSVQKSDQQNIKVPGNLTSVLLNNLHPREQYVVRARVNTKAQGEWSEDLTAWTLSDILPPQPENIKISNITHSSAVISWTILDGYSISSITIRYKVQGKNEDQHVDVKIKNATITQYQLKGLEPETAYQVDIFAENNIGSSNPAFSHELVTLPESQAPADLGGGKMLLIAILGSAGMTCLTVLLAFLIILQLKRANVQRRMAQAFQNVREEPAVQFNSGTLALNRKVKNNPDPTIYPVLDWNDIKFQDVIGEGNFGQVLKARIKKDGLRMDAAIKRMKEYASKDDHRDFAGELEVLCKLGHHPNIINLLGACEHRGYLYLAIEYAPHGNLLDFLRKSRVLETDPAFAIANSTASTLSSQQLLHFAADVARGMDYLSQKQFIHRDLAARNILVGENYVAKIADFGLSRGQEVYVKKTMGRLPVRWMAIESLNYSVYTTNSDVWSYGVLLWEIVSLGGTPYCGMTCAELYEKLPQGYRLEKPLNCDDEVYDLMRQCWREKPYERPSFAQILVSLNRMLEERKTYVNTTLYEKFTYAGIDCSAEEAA

The term residual activity denotes the signal under treatment as a percentage of the control signal. With `Cn1cc(/C=C2\C(=O)Nc3ccc(S(N)(=O)=O)cc32)c2ccccc21`, the residual activity in assay [1] came out at 69%; in assay [2], 28%; in [3] it was 83%; in assay [4] it was 90%; in [5], 79%; in assay [6] it was 26%. Besides, the residual activity came out at 72% in assay [7]; 19% in assay [8]; 87% in assay [9]; 43% in assay [10]; 19% in [11]; 14% in assay [12]. Moreover, the residual activity turned out to be 72% in [13]; 52% in [14]; 6% in assay [15]; 86% in [16]; 73% in assay [17]; 1% in assay [18]. Further, the results for the residual activity in [19] and in assay [20] were 1% and 23%, respectively.
Regarding `Oc1n[nH]c2nnc(-c3c(-c4ccccc4)nn4ccccc34)cc12`, the residual activity in [1] is 87%; in assay [2] it was 84%; in [3], 56%; in assay [4], 74%; in [5], 95%; in assay [6], 93%. For the same compound, the residual activity was found to be 77% in assay [7]; 103% in assay [8]; 83% in assay [9]; 82% in assay [10]; 82% in assay [11]; 93% in assay [12]. The residual activity in assay [13] worked out at 83%; in assay [14] it was 85%; in assay [15], 66%; in [16], 97%; in assay [17], 93%; in [18], 83%. For the same compound, the residual activity in assay [19] was found to be 70%; in assay [20], 98%.
Take `CO[C@H]1C[C@@H]2CC[C@@H](C)[C@@](O)(O2)C(=O)C(=O)N2CCCC[C@H]2C(=O)O[C@H]([C@H](C)C[C@@H]2CC[C@@H](O)[C@H](OC)C2)CC(=O)[C@H](C)/C=C(\C)[C@@H](O)[C@@H](OC)C(=O)[C@H](C)C[C@H](C)/C=C/C=C/C=C/1C`: the residual activity in [1] worked out at 87%; in [2], 86%; in assay [3], 97%; in [4], 112%; in assay [5], 83%; in assay [6] it was 81%. The residual activity in assay [7] is 113%; in [8] it was 64%; in assay [9], 92%; in assay [10] it was 83%; in [11], 86%; in assay [12], 80%. For the same compound, the residual activity in [13] was 106%; in assay [14], 96%; in assay [15], 90%; in [16] it was 79%; in [17], 96%; in [18] it was 89%. The residual activity in assay [19] was 41%; in assay [20] it was 102%.
